In PubChem BioAssay (EPA / NIEHS):
Values joined by “and” are separate entries in the source; they are usually repeats but may differ in a detail not shown here. Identical values can stand only once. Some structures have more than one record in an assay (separate samples or runs), and their calls can disagree. Active and inactive are the calls of the source. Rule for the calls: active = hit-call score of the fitted dose curve at least 0.9, where 1 is the maximum; inactive = score below 0.9.

Experiment: APR_HepG2_CellLoss_72hr: Apredica 72-hour HepG2 Assay for Cell Loss (AID 2282915)
Conditions: high-content imaging
Experimental: APR_HepG2_72hr is a cell-based, multiplexed-readout assay that uses HepG2, a human liver cell line, with measurements taken at 72 hours after chemical dosing in a 384-well plate.APR_HepG2_CellLoss_72hr is one of 10 assay component(s) measured or calculated from the APR_HepG2_72hr assay. It is designed to make measurements of cell number, a form of viability reporter, as detected with fluorescence intensity signals by HCS Fluorescent Imaging technology.Data from the assay component APR_HepG2_CellLoss_72hr was analyzed into 1 assay endpoint. This assay endpoint, APR_HepG2_CellLoss_72hr, was analyzed with bidirectional fitting relative to DMSO as the negative control and baseline of activity. Using a type of viability reporter, measures of all nuclear dna for gain or loss-of-signal activity can be used to understand the viability at the cellular-level. Furthermore, this assay endpoint can be referred to as a secondary readout, because this assay has produced multiple assay endpoints where this one serves a viability function. To generalize the intended target to other relatable targets, this assay endpoint is annotated to the cell cycle intended target family, where the subfamily is proliferation.
Cells were treated with dimethyl sulfoxide (DMSO) as a solvent control at a final concentration of 0.5% v/v or with compounds in DMSO with a resulting final DMSO concentration of 0.5% v/v. Compound treatment was done at concentrations of 0.39, 0.78, 1.56, 3.12, 6.24, 12.5, 25, 50, 100, and 200 uM in duplicate on each plate. Cells were treated with compounds for 1, 24, or 72 hr. Carbonyl […] m-chloro-phenylhydrazone (CCCP) and taxol were used as positive controls for mitochondrial function and cytoskeletal stability, respectively; DMSO served as the negative control for this experiment. Cells were fixed by the direct addition of 50 uL formaldehyde in Hank's Balanced Salt Solution (HBSS) to a final concentration of 3.7%. After incubation in the fixation medium for 30 min at room temperature (293-298 K), cells were rinsed twice with HBSS and treated with cell permeabilization buffer (16 uL of 0.5% Triton X-100) for 10 min at room temperature (293-298 K) before labeling. For mitochondrial membrane potential and mitochondrial measurements, pre-fixed cells were incubated with 50 uL of MitoTracker Red CMXRos (Invitrogen) at a concentration of 250 nM for 30 min before fixation. In the remaining cases, post-fixed cells were labeled by incubation with a multiplexed mixture of primary antibodies in HBSS for 60 min at room temperature (293-298 K) to detect immunoreactivity of c-Jun (1:500), phospho-histone H3 (1:100), phospho-histone H2A.x (1:200), p53 (1:400), alpha-tubulin (1:200) and Hoechst 33342 (2 ug/mL). Cells were labeled for multiplexed imaging on two separate plates: a) Hoechst 33342, MitoTracker Red, phospho-histone H3, and alpha-tubulin, and b) Hoechst 33342, phospho-histone H2A.x, and c-Jun. A final rinse with HBSS (50 uL) was performed before analysis. The primary and secondary antibodies for the proteins were phospho-histone H3 (rabbit anti-phospho-histone H3 and FITC-donkey anti-rabbit IgG), phospho-histone H2A.x (mouse anti-phospho-histone H2A.x and FITC-donkey anti-mouse IgG), c-Jun (rabbit anti-phospho-c-Jun and Cy3-donkey anti-rabbit IgG), p53 (sheep anti-p53 and Cy5-donkey anti-sheep IgG), alpha-tubulin (mouse anti-alpha-tubulin and Cy5-donkey anti-mouse IgG). These antibodies are available as the CellCiphr HepG2 assay kit (Millipore).Digital images of each well were captured using a Cellomics ArrayScan VTI (Thermo Scientific Cellomics) (0.8 NA objective, 0.63x optical coupler, and XF-93 filter set) at 20x magnification. The images were acquired using the autofocus feature of the ArrayScan instrument, which entails the following steps. First, the camera focuses on channel 1 (Hoechst 33342), where nuclei are identified. Second, a Z offset of 1 um is used for capturing mitochondria (MitoTracker Red). […]

SMILES	outcome	AC50
CC1(C)C(C=C(Cl)Cl)C1C(=O)OC(C#N)c1ccc(F)c(Oc2ccccc2)c1 (stereo not given)	inactive	
Oc1ccc(Cl)cc1Cc1ccccc1	inactive	70 µM (active) [middle of 6 runs]
CC(C)N(C(=O)COc1nnc(C(F)(F)F)s1)c1ccc(F)cc1		37.6 µM (active)
CCC(C)(NC(=O)c1cc(Cl)c(C)c(Cl)c1)C(=O)CCl (stereo not given)	inactive	
CCCN(CCC)c1c([N+](=O)[O-])cc(C(F)(F)F)cc1[N+](=O)[O-]		109 µM (active)
COC(=O)c1ccccc1S(=O)(=O)NC(=O)N(C)c1nc(C)nc(OC)n1	inactive	
CC(C)(C)C(O)C(Oc1ccc(Cl)cc1)n1cncn1 (stereo not given)	inactive	90.5 µM (active) and 96.3 µM (active) and 36.1 µM (active)
COP(=S)(OC)Oc1ccc([N+](=O)[O-])cc1	inactive	
CC[C@H](C)[C@H]1O[C@]2(C=C[C@@H]1C)C[C@@H]1C[C@@H](C/C=C(\C)[C@@H](O[C@H]3C[C@H](OC)[C@@H](O[C@H]4C[C@H](OC)[C@@H](O)[C@H](C)O4)[C@H](C)O3)[C@@H](C)/C=C/C=C3\CO[C@@H]4[C@H](O)C(C)=C[C@@H](C(=O)O1)[C@]34O)O2 (tested in a mixture with another compound)	inactive	
Oc1cc(Cl)ccc1Oc1ccc(Cl)cc1Cl		35.3 µM (active) and 26.9 µM (active) and 67 µM (active)
O=C(O)C(F)(F)C(F)(F)C(F)(F)C(F)(F)C(F)(F)C(F)(F)C(F)(F)F	inactive	108 µM (active)
OCCOc1ccccc1	inactive	
CCc1ccc(C(=O)NN(C(=O)c2cc(C)cc(C)c2)C(C)(C)C)cc1		43.6 µM (active)
CCOc1nc(NC)nc(NC(=O)NS(=O)(=O)c2ccccc2C(=O)OC)n1	inactive	
CC(C)(C)C(O)/C(=C\c1ccc(Cl)cc1Cl)n1cncn1 (stereo not given)		15.3 µM (active)
ClC1C(Cl)C(Cl)C(Cl)C(Cl)C1Cl (stereo not given)	inactive	57.2 µM (active)
O=[N+]([O-])/N=C1\NCCN1Cc1ccc(Cl)nc1	inactive	
CCOC1Oc2ccc(OS(C)(=O)=O)cc2C1(C)C (stereo not given)		46.1 µM (active)

SMILES	outcome	AC50
COC(=O)c1ccccc1S(=O)(=O)NC(=O)Nc1nc(C)nc(OC)n1	inactive	
CC(C)OC(=O)Nc1cccc(Cl)c1	inactive	
O=C1c2ccccc2C(=O)N1SC(Cl)(Cl)Cl		30.8 µM (active)
CCCN(CCOc1c(Cl)cc(Cl)cc1Cl)C(=O)n1ccnc1		30.8 µM (active)
Clc1ccccc1-c1nnc(-c2ccccc2Cl)nn1		39.7 µM (active)
CCC(C)(C)C(=O)OC1=C(c2ccc(Cl)cc2Cl)C(=O)OC12CCCCC2		133 µM (active)
C#CCN1C(=O)COc2cc(F)c(N3C(=O)C4=C(CCCC4)C3=O)cc21	inactive	
CNC(=O)Oc1cccc(N=CN(C)C)c1		96.5 µM (active)
CN1CSC(=S)N(C)C1		21.9 µM (active)
O=[N+]([O-])c1c(Cl)c(Cl)c(Cl)c(Cl)c1Cl	inactive	
O=C(NC(=O)c1c(F)cccc1F)Nc1ccc(OC(F)(F)C(F)OC(F)(F)F)c(Cl)c1 (stereo not given)	inactive	
O=S(=O)(O)C(F)(F)C(F)(F)C(F)(F)C(F)(F)C(F)(F)C(F)(F)C(F)(F)C(F)(F)F		111 µM (active) [middle of 5 runs]
Cc1cc(C)nc(NC(=O)NS(=O)(=O)c2ccccc2C(=O)OC2COC2)n1	inactive	
C[C@H]1[C@H](c2ccc(Cl)cc2)SC(=O)N1C(=O)NC1CCCCC1		33.5 µM (active)
O=S1OCC2C(CO1)C1(Cl)C(Cl)=C(Cl)C2(Cl)C1(Cl)Cl (stereo not given)		100 µM (active)
CNC(=O)Oc1ccccc1OC(C)C	inactive	
CNC(=O)/C=C(\C)OP(=O)(OC)OC	inactive	
[2H]C1([2H])[n+]2ccccc2-c2cccc[n+]2C1([2H])[2H]		35.1 µM (active)
